# In PubChem BioAssay AID720541 (National Center for Advancing Translational Sciences (NCATS), 2013):
# Several values for one entry are separate records, joined by “and”; a condition that tells them apart may be missing. Equal values may be shown once. The whole screen tested about 1,300 compounds, of which about 420 (32%) were called active. Roughly 32% stayed inconclusive and do not appear here. Calls follow the shape of the dose curve; as a rule, active = well fitted inhibition curve with a large enough effect; inconclusive = small, poorly fitted or top-dose-only effect; inactive = no such curve, though single readings can be large or run the other way. Some of the results follow. Where a structure was tested more than once in an assay, its records may differ in their call.
# Biological target: C-terminal-binding protein 1 (Homo sapiens) (UniProt Q13363)
# Experiment: qHTS for Inhibitors of the Phosphatase Activity of Eya2: Carboxyl-terminal binding protein (CtBP) Counterscreen for Cherry-picked Compounds; also: nearly all actives have a fitted effect of over 65% in size
# Conditions: purified protein-protein binding, AlphaScreen, 3 h; series mostly up to 46.1 µM; activity change, negative = inhibition: at the top concentration
# Text: The Eya protein family is an essential co-activator of the Six1 transcription factor. Six1 is a developmental gene that is abnormally re-expressed in a large percentage of breast cancers. This over-expression plays a causal role in the initiation and metastatic development of breast cancers. The Eya family of protein is also found to contain a unique HAD phosphatase domain with protein tyrosine phosphatase activity which can potentially play a role in Six1-mediated breast tumorigenesis. Recently, Eya2 is found to dephosphorylate the histone variant H2AX and direct cells towards DNA repair instead of apoptosis in the event of DNA damage.
# A 1536 well format, fluorescence based qHTS assay was developed and used to target the phosphatase activity of Eya2 (AID 488837). In addition, a CtBP counterscreen was developed using the AlphaScreen technology to evaluate compound selectivity to target […]. The data herein reports the activity of the cherry-picked compounds against the CtBP AlphaScreen. Compounds that are active or have > 100 fold selectivity vs. the Eya2 activity were excluded for further characterization. Inactivity is the desired outcome for the CtBP counterscreen.
# NIH Chemical Genomics Center [NCGC]
# NIH Molecular Libraries Probe Centers Network [MLPCN]
# Assay Submitter (PI): Rui Zhao, University of Colorado Denver
# Four microliters of reagent (25 nM GST-E1A, 25 nM CtBP-6x HIS) was dispensed in a 1536 well Greiner plates. Twenty-three nanoliter of test compounds (final concentration of 2.5 nM - 46 uM) and positive control E1A peptide inhibitor (final concentration of 0.14 nM - 4.6 uM) were added to the plates using the Kalypsys pintool equipped with a 1536 pin head. The plates was then incubated at room temperature for 2 hours followed by addition of 1 uL Alpha bead donor / acceptor mix (20 ug/mL final concentration). The assay plates were incubated for additional 1 hour at room temperature and protected from light. The AlphaScreen signal was obtained using the PerkinElmer EnVision plate reader using the 680 nm excitation and 520 - 620 nm emission filters. The data was normalized to the E1A peptide inhibitor for maximum inhibition and DMSO treated wells as negative control.
# % is scaled to controls: 0 for no effect and ±100 for the full control effect; potency is read from the fitted curve at half-maximal effect.
SMILES,"activity change, negative = inhibition",Potency
CCOc1ccc(S(=O)(=O)N2CCN(C)CC2)cc1NC(=O)c1ccccc1F,–,7.57 µM (active)
O=C(Nc1nc(-c2ccccn2)cs1)c1cccc(S(=O)(=O)N2CCOCC2)c1,–,1.69 µM (active)
COc1ccc(/C=C(/C#N)C(=O)Nc2ccc(O)cc2)cc1C(=O)O,–,6.75 µM (active)
Cc1ccc(C(=O)Oc2ccc(C(=O)COC(=O)c3cnccn3)cc2)cc1,-16.4% (inactive),–
O=C(CN1C(=O)/C(=C/c2ccco2)SC1=S)Nc1ccc(C(=O)O)c(O)c1,–,10.7 µM (active)
NC(N)=Nc1nc2cc([N+](=O)[O-])ccc2o1,-12.5% (inactive),–
COCCN(Cc1cc2cc3c(cc2nc1Cl)OCO3)C(=O)Nc1ccc(OC)cc1,13.9% (inactive),–
OC(COc1ccc2cc(Br)ccc2c1)Cn1ccnc1 (stereo unspecified),-3.87% (inactive),–
Cc1cc(C)c(OCCCCN(C)Cc2ccccc2)c(C)c1,58.5% (inactive),–
COc1ccc(C(=O)N2CCOCC2)cc1S(=O)(=O)N1CCCc2ccccc21,-3.75% (inactive),–
COc1ccc(S(=O)(=O)N2CCOCC2)cc1C(=O)Nc1cccc(C(=O)NC2CC2)c1,–,15.1 µM (active)
CCOc1ccc2nc(N3CCCC(C(=O)N4CCN(CC)CC4)C3)sc2c1 (stereo unspecified),-6.01% (inactive),–
O=C(NN=C1CCCC1)c1[nH]c2ccc(Br)cc2c1-c1ccccc1,-4.82% (inactive),–
COc1ccc(N(CC(=O)N2CCCCC2)S(=O)(=O)c2c(C)nn(C)c2C)cc1,7.56% (inactive),–
CCC(=O)Nc1ccc(-c2nnc(SCc3ccccc3)n2C)cc1,4% (inactive),–
COc1cc(OC)c(OC)cc1/C=C1\CC(C)C/C(=C\c2cc(OC)c(OC)cc2OC)C1=O (stereo unspecified),-29.9% (inactive),–
Nc1nc2c(c(=O)[nH]1)C(c1cccc3ccccc13)C1=C(N2)c2ccccc2C1=O (stereo unspecified),–,4.26 µM (active)
CCN(CC)C(=O)c1ccc(-c2nnc(Nc3ccc(C(=O)NC)cc3)c3ccccc23)cc1,–,16.9 µM (active)
Cc1ccc(Nc2nc(NCCO)nc3c2cnn3C)cc1Cl,–,7.57 µM (active)
COc1cc(CNCc2ccccn2)ccc1OCC(=O)NC1CCCCC1,-40.3% (inactive),–
CCOc1ccc(CCN2C(=O)C(=O)N([C@@H](Cc3ccccc3)CN3CCC[C@H]3CN3C(=O)C(=O)NC[C@@H]3Cc3ccccc3)C[C@@H]2Cc2ccccc2)cc1,-22.9% (inactive),–
COc1ccc(C2c3[nH]c4ccccc4c3C[C@H]3C(=O)N(C4CCN(Cc5ccccc5)CC4)CC(=O)N23)cc1OC (stereo partly specified),-26.4% (inactive),–
OC(c1ccc(Cl)cc1)c1nccc2ccccc12 (stereo unspecified),9.19% (inactive),–
CCc1c(C)nc(Nc2nc(C)c3ccc(OC)cc3n2)[nH]c1=O,–,3.38 µM (active)

SMILES,"activity change, negative = inhibition",Potency
COc1ccccc1OCc1ccc(C(=O)Nc2cc(OC)c(OC)c(OC)c2)o1,-26.1% (inactive),–
O=C(O)c1ccccc1-c1ccccc1C(=O)Nc1ccc2c(c1)[nH]c(=O)c1ccccc12,–,7.57 µM (active)
Nc1ccc(O)cc1,–,12 µM (active)
O=C(N[C@@H]1CC[C@H](CCn2cc(-c3ccccn3)nn2)O[C@@H]1CO)c1ccncc1,–,12 µM (active)
COc1ccc(NC(=O)c2ccc(CN3CCc4ccccc4C3)cc2)c(OC)c1,-22.2% (inactive),–
COc1cc(OC)c(NC(=O)CN(C)S(=O)(=O)c2ccc(-c3ccc(=O)[nH]n3)s2)cc1Cl,–,6.01 µM (active)
Cc1cc(Br)c(NC(=O)c2ccccc2[N+](=O)[O-])cc1C,0.85% (inactive),–
COc1ccc(-c2coc3cc4oc(=O)c(CC(=O)O)c(C)c4cc23)cc1,–,13.5 µM (active)
O=C(NC1CCCCC1)N1CCN(C2CCCCC2)CC1,9.26% (inactive),–
Cc1cccc2cn[nH]c12,3.72% (inactive),–
Cc1c(CCC(=O)O)c(=O)oc2c(C)c(OCc3cc4c(cc3Cl)OCO4)ccc12,–,13.5 µM (active)
COc1ccc(-c2csc(Nc3ccc(S(N)(=O)=O)cc3)n2)cc1OC,–,15.1 µM (active)
O=c1[nH]c(=O)n(C2C[C@H](O)[C@@H](CO)O2)cc1C(F)(F)F (stereo partly specified),-7.49% (inactive),–
O=c1cc2ncc(-n3cc([N+](=O)[O-])cn3)cn2[nH]1,-1.64% (inactive),–
O=C(Oc1ccc(-c2nnco2)cc1)c1ccco1,-25.5% (inactive),–
CCOc1ccccc1C(=O)OCC(=O)Nc1nnc(-c2ccccc2)o1,–,13.5 µM (active)
CN(C)c1ccc(-c2ccnc3c2CC(C)(C(=O)NCCC(F)(F)F)O3)cc1 (stereo unspecified),-19.4% (inactive),–
COc1cc(NC(=O)CSc2ccc(-c3ccccn3)nn2)cc(OC)c1,–,1.9 µM (active)
COc1ccc(F)cc1-c1cc(NC=O)c2ncc(-c3cccc(C(F)(F)F)c3)n2c1,-11.4% (inactive),–
CCCCC(=O)NC(c1cccc([N+](=O)[O-])c1)c1ccc2cccnc2c1O (stereo unspecified),-69.6% (inactive),–
COc1cc(C=NO)nc(-c2ccccn2)c1,–,1.07 µM (active)
Cc1ccc(NC(=S)N2CCc3[nH]c4ccccc4c3C2)cc1,1.7% (inactive),–
Cc1cc(C(=O)CSc2nc(N)cc(N)n2)c(C)n1C1CC1,-28.9% (inactive),–
Oc1[nH]c2ccccc2c1N=Nc1nc2ccccc2s1,-4.03% (inactive),–

SMILES,"activity change, negative = inhibition",Potency
Nc1[nH]nc2ncc3cc4ccccc4nc3c12,–,10.7 µM (active)
NC(=O)[C@@H]1CC2(CC(c3cccc(NC(=O)COc4ccc(Cl)cc4)c3)=NO2)CN1C(=O)COc1ccc(Cl)cc1 (stereo partly specified),-2.46% (inactive),–
Cc1cc(NC(=O)c2ccccc2F)ncc1NC(=O)c1cccs1,–,12 µM (active)
COc1ccccc1C(CCNCc1ccc(N(C)C)cc1)c1ccc(OC(C)C)cc1 (stereo unspecified),–,6.01 µM (active)
CCOC(=O)N1CCN(S(=O)(=O)c2ccc(C(=O)NNc3nc4c(C)cc(C)cc4s3)cc2)CC1,-22.9% (inactive),–
CC1Cc2ccccc2N1NC(=O)c1ccc(Cl)c(S(N)(=O)=O)c1 (stereo unspecified),3.62% (inactive),–
CC12CC3(C)CC(C)(C1)CC(C(=O)NC(=S)N1CCOCC1)(C2)C3,-7.12% (inactive),–
O=S(=O)(Nc1cccc2cccnc12)c1ccccc1Br,–,9.53 µM (active)
CC(C)Cc1nc2oc3c(=O)[nH]cnc3c2c2c1CCC2,–,15.1 µM (active)
CCOC(=O)c1ncccc1NC(=O)CC(=O)Nc1cccnc1C(=O)OCC,–,2.39 µM (active)
O=C(COC(=O)c1n[nH]c(=O)c2ccccc12)Nc1cccc(S(=O)(=O)N2CCOCC2)c1,-14% (inactive),–
O=C(O)CSc1ccc2nnc(-c3cccnc3)n2n1,–,inactive and 13.5 µM (active)
CNC(=O)c1ccc(Nc2nnc(-c3ccc(C(N)=O)cc3)c3ccccc23)cc1,–,6.75 µM (active)
COc1cc(C(=S)N2CCOCC2)ccc1OC(=O)c1ccc([N+](=O)[O-])cc1[N+](=O)[O-],–,10.7 µM (active)
O=C(Oc1ccc(Cl)c2cccnc12)C12CC3CC(CC(C3)C1)C2,19.6% (inactive),–
O=C(O)c1ccccc1-c1ccccc1C(=O)Nc1ccc2oc(=O)c3ccccc3c2c1,–,12 µM (active)
Cn1c(=O)c2c(ncn2CC(=O)Nc2cccc(S(=O)(=O)Nc3ccccc3F)c2)n(C)c1=O,–,8.49 µM (active)
CCOC(=O)c1[nH]c2ccc(C(=O)OC)cc2c1C(=O)OCC,–,10.7 µM (active)
O=[N+]([O-])c1ccc([N+](=O)[O-])c(Nc2ccc(N3CCOCC3)cc2)c1,-26.3% (inactive),–
COc1ccc(S(=O)(=O)c2c(O)c3ccc(C(=O)Nc4cccc(F)c4)cc3[nH]c2=O)cc1,–,0.536 µM (active)
CCCc1cc(=O)[nH]c(SCC(=O)Nc2ccc(C)cc2)n1,2.2% (inactive),–
Cc1cc(NS(=O)(=O)c2ccc(NC(=O)c3cnc(Cl)c(Cl)c3)cc2)nc(C)n1,–,1.69 µM (active)
O=C1NC(=O)/C(=C\c2ccccc2OCc2cccc([N+](=O)[O-])c2)N1,-13% (inactive),–
O=C(Oc1ccc2ccc(=O)oc2c1)c1cccs1,-6.55% (inactive),–

SMILES,"activity change, negative = inhibition",Potency
CCOc1cccc(CN2CCC(CCC(=O)NC3CC3)CC2)c1O,5.16% (inactive),–
O=C(NCc1ccccc1)c1ccc2nc(-c3ccco3)c(-c3ccco3)nc2c1,–,16.9 µM (active)
CCC(=O)Nc1ccc(C(=O)COC(=O)c2nc3nccc(C)n3n2)cc1,-5.45% (inactive),–
CCCC[C@@]1(C2CCCC2)Cc2cc(OCC(=O)O)c(Cl)c(Cl)c2C1=O,-17.1% (inactive),–
O=C(/C=C/c1ccc(O)c(O)c1)OC(Cc1ccc(O)c(O)c1)C(=O)O (stereo unspecified),-4.19% (inactive),–
Cc1ccccc1-c1cnc(C(O)c2c(C)cccc2C)[nH]1 (stereo unspecified),-9.32% (inactive),–
COc1cnc(-c2ccccn2)nc1Oc1ccc(C(C)(C)C)cc1,–,3.38 µM (active)
CSc1nnc2c(n1)OC(C)=Nc1ccccc1-2,–,12 µM (active)
O=C1c2cccc3cccc(c23)C(=O)N1CCCN1CCN(c2ccc(F)cc2)CC1,-28.8% (inactive),–
O=c1c(O)cccc2cc(O)c(O)c(O)c12,–,15.1 µM (active)
Cc1cc(Nc2ccc([N+](=O)[O-])cc2)c2ccccc2n1,-2.71% (inactive),–
CCCCOC(=O)CCCc1ccc([N+](=O)[O-])cc1[N+](=O)[O-],-29.8% (inactive),–
CC1=C/C(=C\c2ccc(N(C)C)cc2)c2ccccc21,–,7.57 µM (active)
CC1CCCCC1NC(=O)COC(=O)c1c2c(nc3ccccc13)/C(=C\c1ccco1)CC2 (stereo unspecified),-25.9% (inactive),–
CCCCn1nc(C(=O)Nc2ccc3c(c2)OCO3)c2ccccc2c1=O,–,15.1 µM (active)
O=C(O)/C=C/C(=O)Nc1ccc2c(c1)C(=O)c1ccccc1C2=O,–,7.57 µM (active)
COc1ccc(N2CCN(Cc3cc4c(cc3Br)OCCO4)CC2)cc1,–,12 µM (active)
O=C(/C=C/c1ccccc1)Oc1ccc(C(=S)N2CCOCC2)cc1,–,0.239 µM (active)
Oc1c(Cl)cc(CN2CCOCC2)c2cccnc12,–,0.601 µM (active)
O=C(Oc1ccc(C(=S)N2CCOCC2)cc1)c1ccccc1,-24.6% (inactive),–
Cc1cccc(NC(=O)COC(=O)c2cccc3c2C(=O)c2ccccc2C3=O)c1C,-11.7% (inactive),–
Nc1c(N=Nc2ccc([N+](=O)[O-])cc2)c(S(=O)(=O)O)cc2cc(S(=O)(=O)O)c(/C=C/c3ccccc3)c(O)c12,–,7.57 µM (active)
Cc1oc2c(Cl)c(Cl)c(O)c(CN(C)C)c2c1C(=O)c1ccc(Cl)cc1,–,15.1 µM (active)
CCn1cc(C(=O)OCC(=O)c2cc(C)n(-c3ccccc3F)c2C)c(=O)c2ccc(C)nc21,–,16.9 µM (active)
